Reference: PubChem BioAssay (NCATS)
Results filed as inconclusive are left out. Unless noted, the call rests on the fitted dose curve.

Key:
[1] = Cell Viability - BJ (AID 421); conditions: BJ fibroblast viability, qHTS;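 further: cells exposed to compound for 40 hours at 37 °C before readout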
In short: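 Normal human BJ foreskin fibroblasts, 1500/well in complete medium, treated 40 hr at 37 °C. Cellular ATP by CellTiter-Glo luminescence; normalized to DMSO and 100 uM tamoxifen, AC50 from Hill fit.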

[2] = Cell Viability - Jurkat (AID 426;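 active means dose-dependent loss of cell ATP signal giving a full or clear fitted curve, ranked by lower potency value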); conditions: qHTS
In short: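 Seed 5000 Jurkat E6-1 cells/well; add compound; incubate 40 hr at 37 °C; add CellTiter-Glo; wait 20 min at room temperature; read luminescence. Fit concentration-response with Hill equation for AC50.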

[3] = Cell Viability - Hek293 (AID 427;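 active means compounds whose dose-response curve shows a full or clear partial loss of cell viability, called from curve shape rather than a numeric limit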;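 further: cells exposed to compound for 40 hours at 37 °C before reading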); conditions: qHTS
In short: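 HEK293 cells in complete medium were exposed to compound for 40 hr at 37 °C, then cellular ATP was read by CellTiter-Glo luminescence. Data were normalized to DMSO (basal) and 100 uM tamoxifen (100% inhibition), and AC50 came from Hill fits.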

[4] = Cell Viability - HepG2 (AID 433); conditions: qHTS;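 further: potency for ATP loss meaning cytotoxicity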
In short: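 Cytotoxicity is scored as loss of intracellular ATP in HepG2 cells exposed to compounds for 40 h. Concentration-response curves, normalized to DMSO and 100 uM tamoxifen, give AC50 values.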

[5] = Cell Viability - MRC5 (AID 434); conditions: MRC5 lung fibroblast viability, qHTS;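 further: potency reflects cytotoxicity seen as loss of intracellular ATP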
In short: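 MRC5 normal human lung fibroblasts (1500/well) were treated with compounds for 40 hr at 37 °C in complete medium, and viable cells were measured as intracellular ATP by CellTiter-Glo luminescence. AC50 came from Hill fits, normalized to DMSO and 100 uM tamoxifen.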

[6] = Cell Viability - SK-N-SH (AID 435); conditions: SK-N-SH neuroblastoma cell viability qHTS;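 further: compound exposure lasted 40 h at 37 °C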
In short: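 Cells seeded at 1500 per well and incubated 5 hr at 37 °C. Compound added, then 40 hr at 37 °C. CellTiter-Glo added, 20 min at room temperature, luminescence read.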

Measured: Potency
Potency means the concentration at half of the fitted maximal effect.

C[C@@H]1C[C@H]2[C@@H]3CCC4=CC(=O)C=C[C@]4(C)[C@@]3(F)[C@@H](O)C[C@]2(C)[C@@]1(O)C(=O)CO
inactive: [1] > 92 µM | [2] > 92 µM | [3] > 92 µM | [4] > 92 µM | [5] > 92 µM | [6] > 92 µM
